Several values for one entry are separate records, joined by “and”; a condition that tells them apart may be missing. Equal entries are not always repeated. Activity calls are given as the source filed them. Rule for the calls: active = hit-call score of the fitted dose curve at least 0.9, where 1 is the maximum; inactive = score below 0.9.
Read-out: Collagen III, COL3A1 (gene 1281)
Experiment: BSK_hDFCGF_CollagenIII: BioMAP Diversity Plus: hDFCGF Assay for Collagen III Biomarker Activity (AID 2283056)
Details: primary human foreskin fibroblasts; actives raise or lower the signal
Method: BSK_hDFCGF is a cell-based, multiplexed-readout assay that uses foreskin fibroblast, a human skin primary cell, with measurements taken at 24 hours after chemical dosing in a 96-well plate.BSK_hDFCGF_CollagenIII is an assay component measured in the BSK_hDFCGF assay. It measures Collagen antibody related to regulation of gene expression using ELISA technology.Data from the assay component BSK_hDFCGF_CollagenIII was analyzed into 1 assay endpoint. This assay endpoint, BSK_hDFCGF_CollagenIII, was analyzed with bidirectional fitting relative to DMSO as the negative control and baseline of activity. Using a type of binding reporter, gain or loss-of-signal activity can be used to understand changes in the signaling as they relate to the gene COL3A1. Furthermore, this assay endpoint can be referred to as a primary readout, because this assay has produced multiple assay endpoints where this one serves a signaling function. To generalize the intended target to other relatable targets, this assay endpoint is annotated to the cell adhesion molecules intended target family, where the subfamily is collagen.
The levels of cell surface (or secreted, indicated by the prefix "s") biomarker endpoints were measured by ELISA. Overt cytotoxicity to cells in confluent adherent cultures (all systems other than the BT system) was assessed by measuring total protein levels using sulforhodamine B (SRB) staining in parallel cultures at the time of biomarker measurements, indicated as SRB endpoints. For proliferation assays for adherent cell types, individual cell types are cultured at sub-confluence and relative cell numbers quantified by SRB staining at time points optimized for each system (48 h: 3C and CASM3C systems; 72 h: BT and HDF3CGF systems; 96 h: SAg system). SRB was performed by staining cells with 0.1% SRB after fixation with 10% TCA and reading wells at 560 nm.Viability and proliferation of PBMC (T cells) was quantified by Alamar Blue reduction for the SAg and BT systems. For PBMC viability (referred to as PBMC Cytotoxicity within the assay endpoint names), cells were plated (75,000/well in a 96-well plate) and then chemical samples added for 1 h before addition of activators, SEB and TSST-1 (20 ng/mL final concentration each). Cells were incubated for 90 h. Then, Alamar Blue (20 uL/well) (Invitrogen, Cat DAL1100) was added for 6 h, and the plates were read with a fluorescence microplate reader at 546/580 nm (excitation/emission). For PBMC proliferation, cells were plated and activated as above but incubated for only 16 h prior to addition of Alamar Blue. Plates were read after 6 h.

Compound | outcome | AC50
O=C1OC2(c3ccccc31)c1ccc(O)c(Br)c1Oc1c2ccc(O)c1Br | inactive | 
C1=CC2C3C=CC(C3)C2C1 (stereo not given) | inactive | 
CC(C)(N=C=O)c1cccc(C(C)(C)N=C=O)c1 | inactive | 
CC(=O)c1c(C)c([N+](=O)[O-])c(C(C)(C)C)c([N+](=O)[O-])c1C | inactive | 
CN(C)C(=O)Nc1ccc(Oc2ccc(Cl)cc2)cc1 | inactive | 
C[C@@H]1CCN(C(=O)[C@H](CCCN=C(N)N)NS(=O)(=O)c2cccc3c2NC[C@H](C)C3)[C@@H](C(=O)O)C1 | inactive | 
Oc1c(Cl)cc(Cl)c(Cl)c1Cc1c(O)c(Cl)cc(Cl)c1Cl |  | 4.93 µM (active)
c1ccc(Oc2ccccc2)cc1 | inactive | 
CCCCCC(C=O)=Cc1ccccc1 |  | 31 µM (active)
CC(C=O)Cc1ccc(C(C)(C)C)cc1 (stereo not given) | inactive | 
C=C(C)[C@H]1CC=C(C)C(=O)C1 | inactive | 
COc1cc(Cl)c(OC)cc1N | inactive | 
CS(=O)(=O)OCCCCOS(C)(=O)=O | inactive | 
O=C1OC[C@H](Cc2cccc(O)c2)[C@H]1Cc1cccc(O)c1 | inactive | 
C=CC(C)(O)CCC=C(C)C (stereo not given) | inactive | 
CC1(C)C2=CCCC(C)(C)[C@]23CC[C@H]1C3 |  | 20 µM (active)
COc1ccc(CCN2CCC(Nc3nc4ccccc4n3Cc3ccc(F)cc3)CC2)cc1 |  | 5 µM (active)
O=C(Nc1ccc2c(O)c(N=Nc3ccc(N=Nc4ccc(S(=O)(=O)O)cc4)cc3)c(S(=O)(=O)O)cc2c1)c1ccccc1 | inactive | 
COc1ccc(OC)c(N=Nc2c(O)ccc3ccccc23)c1 |  | 1.92 µM (active)
CC(=O)C1(C)CC2=C(CCCC2(C)C)CC1C (stereo not given) |  | 10.5 µM (active)

Compound | outcome | AC50
c1ccc(CCc2ccccc2)cc1 |  | 36.1 µM (active)
CN(C)C(=S)SC(=S)N(C)C |  | 15.2 µM (active)
CCC(C)c1cc([N+](=O)[O-])cc([N+](=O)[O-])c1OC(=O)OC(C)C (stereo not given) |  | 6.86 µM (active)
CC=Cc1ccc(OCC)c(O)c1 | inactive | 
C=C(C)C(=O)OCC(CC)(COC(=O)C(=C)C)COC(=O)C(=C)C | inactive | 
CS(=O)(=O)c1ccc(C2=C(c3ccccc3)C(=O)OC2)cc1 | inactive | 
CCCCN(CCCC)C(=O)N(CCCC)CCCC |  | 7.43 µM (active)
C=C(C)C(=O)OCCOCCOCCOC(=O)C(=C)C | inactive | 
C=C(C)C(=O)OCCOCCOCCOCCOC(=O)C(=C)C | inactive | 
IC(I)I | inactive | 
CCCCOC(=O)CCCCCCCC(=O)OCCCC | inactive | 
Cc1cc(CCC(=O)OCCOCCOCCOC(=O)CCc2cc(C)c(O)c(C(C)(C)C)c2)cc(C(C)(C)C)c1O |  | 23.1 µM (active)
CC(=O)Nc1ccc(C(=O)CCl)cc1 |  | 7.2 µM (active)
c1ccc2cc(Nc3ccc(Nc4ccc5ccccc5c4)cc3)ccc2c1 | inactive | 
CN(c1nccc(=O)[nH]1)C1CCN(c2nc3ccccc3n2Cc2ccc(F)cc2)CC1 | inactive | 
O=C1c2ccccc2C(=O)c2c(O)ccc(O)c21 | inactive | 
O=CN1CCOCC1 | inactive | 
CC1(C)CCC[C@]2(C)[C@H]3CCO[C@]3(C)CC[C@@H]12 |  | 31.4 µM (active) and 30.6 µM (active)
CC(C)(C)CC(C)(C)c1ccc(OCCOCC[N+](C)(C)Cc2ccccc2)cc1 |  | 2.22 µM (active)
CCCCCCCCCCCCCCCC(=O)OC/C=C(C)/C=C/C=C(C)/C=C/C1=C(C)CCCC1(C)C |  | 3.97 µM (active)

From PubChem BioAssay (EPA / NIEHS)
